# Values without a mark were called inactive. A call without a number means that no potency is given here. Activity calls are given as the source filed them. Calls follow the shape of the dose curve; as a rule, active = well fitted activation curve with a large enough effect in the repeat runs; inconclusive = weak or mixed curves; inactive = flat fitted curve, though single readings scatter.
# Assay: A CellTox Green Cytotoxicity Assay to monitor cytotoxicity in HEK293 cells - 0 hour (AID 1224869); also: nearly all actives have a fitted effect of over 50% in size
# Conditions: CellTox Green fluorescence; series mostly up to 76.8 µM
# Description: National Center for Advancing Translational Sciences [NCATS]
# NIH Chemical Genomics Center [NCGC]
# U.S. Environmental Protection Agency [EPA]
# National Institutes of Environmental Health Sciences [NIEHS]
# National Toxicology Program [NTP]
# Cell-based models are critical for drug discovery. Determining the natural cytotoxic effects resulting from test compounds is an essential research activity. A CellTox Green Cytotoxicity Assay to monitor cytotoxicity in real time of continues cell culture during 40 hours of the compound treatment was used to screen Tox21 10K library compounds in Hek293 cells. CellTox Green Cytotoxicity Assay is a nonlytic, homogeneous, biofluorescent method to measure cytotoxicity in cell culture after experimental manipulation. The assay system uses a proprietary asymmetric cyanine dye that is excluded from viable cells but preferentially stains the dead cell's DNA. […] Viable cells produce no appreciable increases in fluorescence. Therefore, the fluorescence signal produced by the binding interaction with dead cell DNA is proportional to cytotoxicity.
# The mixture of Hek293 cell suspension and reagents were dispensed at 600cells/6 ul/well in 1536-well tissue culture treated black solid bottom plates using a Multidrop dispenser. After the assay plates were incubated at a 37 C/5% CO2 incubator for 5 hours, 23 nL of compounds dissolved in DMSO, positive and negative controls was transferred to the assay plate by a pintool work station. The plates were incubated at 37 C for 40 hours. The fluorescence intensity were measured at 0h, 8h, 16h, 24h, 32h and 40h time points using ViewLux plate reader during compound treatment.
SMILES,Potency,cytotoxicity
CCOP(=O)(OCC)Oc1nc(Cl)c(Cl)cc1Cl,inactive,–
CCOC(=O)Cc1ccccc1,inactive,–
CSC1=N[C@@](C)(c2ccccc2)C(=O)N1Nc1ccccc1,inactive,–
CCCCC(CC)COC(=O)c1ccccc1C(=O)OCC(CC)CCCC (stereo not given),inactive,–
C[C@]12C/C(=C/O)C(=O)C[C@@H]1CC[C@@H]1[C@@H]2CC[C@@]2(C)[C@H]1CC[C@]2(C)O,inactive,–
O=C(CCCCl)c1ccc(F)cc1,inactive,–
CC1(C)C(C=C(Cl)Cl)C1C(=O)OC(C#N)c1ccc(F)c(Oc2ccccc2)c1 (stereo not given),inactive,–
O=C1C(Cl)=C(Cl)C(=O)C(Cl)=C1Cl,inactive,–
C[C@]12Cc3cn[nH]c3C[C@@H]1CC[C@@H]1[C@@H]2CC[C@@]2(C)[C@H]1CC[C@]2(C)O,inactive,–
C[C@@H]1CC2=CC(=O)CC[C@@H]2[C@H]2CC[C@@]3(C)[C@@H](CC[C@]3(C)O)[C@@H]21,inactive,–
CC#C[C@]1(O)CC[C@H]2[C@@H]3C[C@H](C)C4=CC(=O)CC[C@]4(C)[C@H]3CC[C@@]21C,inactive,–
Clc1cc(Cl)c(-c2cc(Cl)c(Cl)cc2Cl)cc1Cl,inactive,–
CCOP(=O)(OCC)Oc1cc(C)nc(C(C)C)n1,inactive,–
COc1ccc2c3c1O[C@H]1[C@H](O)CC[C@H]4[C@@H](C2)N(C)CC[C@@]341,inactive,–
Oc1cccc(Cl)c1Cl,inactive,–
N#Cc1ccc(N(CC(N)=O)CC(F)(F)F)cc1C(F)(F)F,inactive,–
Nc1c(Cl)c(Cl)c(Cl)c(Cl)c1Cl,inactive,–
O=C(NC(=O)c1ccccc1Cl)Nc1ccc(OC(F)(F)F)cc1,inactive,–
Clc1ccc(C2(Cn3cncn3)OCCO2)c(Cl)c1,inactive,–
Oc1cc(Cl)c(Cl)c(Cl)c1Cl,inactive,–

SMILES,Potency,cytotoxicity
COC(=O)C(C)N(C(=O)c1ccco1)c1c(C)cccc1C (stereo not given),inactive,–
O=P(Cl)(Cl)Cl,inactive,–
CC(=O)[O-].CC(=O)[O-].CC(=O)[O-].[Sb+3],–,-0.412% [at 2.72 µM]
N#Cc1sc2c(=O)c3ccccc3c(=O)c=2sc1C#N,inactive,–
FC(F)C(F)(F)OCC(Cn1cncn1)c1ccc(Cl)cc1Cl (stereo not given),inactive,–
CN=C=O,inactive,–
O=[N+]([O-])c1ccc(CCl)cc1,inactive,–
CC(Cl)CCl (stereo not given),inactive,–
C=CCBr,inactive,–
CCCCC/C=C\C/C=C\C/C=C\C/C=C\CCCC(=O)NCC(=O)O,inactive,–
CCCCN(CCCC)C(=S)S,inactive,–
CCCC[N+]1(C)CCCC1 (tested in a mixture with another compound),inactive,–
O=[N+]([O-])c1cc(C(F)(F)F)c(Cl)c([N+](=O)[O-])c1Nc1ncc(C(F)(F)F)cc1Cl,inactive,–
CC(C)=CC1C(C(=O)OC(C#N)c2cccc(Oc3ccccc3)c2)C1(C)C (stereo not given),inactive,–
NC(=O)C(Cl)Cl,inactive,–
COP(=O)(OC)Oc1ccc([N+](=O)[O-])cc1,inactive,–
CCn1cc[n+](C)c1 (tested in a mixture with another compound),inactive,–
C[N+]1(C)[C@@H]2CC[C@H]1CC(OC(=O)C(CO)c1ccccc1)C2 (stereo not given in full),inactive,–
[Cl-].[Cl-].[Sn+2],inactive,–
CC(=O)[O-].CC(=O)[O-].O.O.[Zn+2],inactive,–
